Potency data for eleven compounds are collected here from PubChem BioAssay (Tox21).

Several values for one entry are separate records, joined by “and”; a condition that tells them apart may be missing. Equal entries are not always repeated. Records with an inconclusive call do not appear. Some compounds were tested as several samples or in several runs, with calls that do not always agree. Activity calls are given as the source filed them. Calls follow the shape of the dose curve; as a rule, active = well fitted curve in the direction sought with a large enough effect in the repeat runs; inconclusive = weak or mixed curves; inactive = no such curve, though single readings can be large; an effect the other way counts as inactive or inconclusive.

The target of assay [1] is Cytochrome P450 1A2 (Homo sapiens) (UniProt P05177). Kind of assay: Cytochrome P450 Family 1 Subfamily A Member 2 (CYP1A2) small molecule antagonists: luciferase reporter qHTS assay (AID 1671199). Also: potency is read from the fitted curve at half-maximal effect. To be noted: P450-Glo CYP1A2 enzyme, luciferin luminescence, 1 h; series mostly up to 53 µM. The method, boiled down: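 Quantitative high-throughput format using the P450-Glo CYP1A2 system. Reaction initiated by NADPH regeneration solution, 1 h at room temperature, then stopped with detection reagent; luminescence measured 20 min later.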
Background: In a reporter assay the amount or activity of a reporter protein is the signal.

Assay [2] addresses Voltage-gated inwardly rectifying potassium channel KCNH2 (Homo sapiens) (UniProt Q12809). Nature of the assay: Human Ether-a-go-go-Related Gene (hERG) channel small molecule antagonists: fluorescence cell-based qHTS assay (AID 1671200). Also: potency is read from the fitted curve at half-maximal effect. To be noted: hERG-U2OS cells, FluxOR thallium flux fluorescence; series mostly up to 76.8 µM. In a few lines:
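Cell line hERG-U2OS; dye FluxOR II, 1 h RT dark; Tl+ stimulus; ex 480/em 540 nm, read each second for 2 min.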
Background: Block of hERG is tested as a sign of cardiac risk.

In assay [3] the target is Cytochrome P450 3A4 (Homo sapiens) (UniProt P08684). Nature of the assay: Cytochrome P450 Family 3 Subfamily A Member 4 (CYP3A4) small molecule antagonists: luciferase reporter qHTS assay (AID 1671201). Particulars: P450-Glo CYP3A4 enzyme, luciferin luminescence, 1 h; series mostly up to 115 µM. The method, boiled down:
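Room-temperature assay throughout: 10 min compound–enzyme/substrate preincubation, 1 h reaction after NADPH regeneration solution, 20 min detection. Luciferin formed from proluciferin substrate is quantified by luminescence.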
Also: nearly all actives have a fitted effect of over 50% in size.

Sequence of Cytochrome P450 3A4 (Homo sapiens) (P08684 whole entry, looked up): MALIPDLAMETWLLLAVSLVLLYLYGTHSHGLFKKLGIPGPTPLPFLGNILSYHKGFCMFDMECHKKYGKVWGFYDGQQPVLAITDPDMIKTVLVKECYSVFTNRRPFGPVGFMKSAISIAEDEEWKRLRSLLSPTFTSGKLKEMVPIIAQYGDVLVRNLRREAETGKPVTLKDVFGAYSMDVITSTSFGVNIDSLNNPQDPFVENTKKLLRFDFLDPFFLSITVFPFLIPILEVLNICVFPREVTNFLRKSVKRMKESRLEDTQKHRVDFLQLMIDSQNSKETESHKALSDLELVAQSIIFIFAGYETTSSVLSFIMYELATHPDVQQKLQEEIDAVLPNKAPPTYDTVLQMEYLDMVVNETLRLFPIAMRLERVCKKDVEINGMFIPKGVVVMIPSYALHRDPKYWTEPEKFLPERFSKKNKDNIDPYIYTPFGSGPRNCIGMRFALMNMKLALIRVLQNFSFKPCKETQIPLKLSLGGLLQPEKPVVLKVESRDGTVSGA
Sequence of Voltage-gated inwardly rectifying potassium channel KCNH2 (Homo sapiens) (Q12809 whole entry, looked up): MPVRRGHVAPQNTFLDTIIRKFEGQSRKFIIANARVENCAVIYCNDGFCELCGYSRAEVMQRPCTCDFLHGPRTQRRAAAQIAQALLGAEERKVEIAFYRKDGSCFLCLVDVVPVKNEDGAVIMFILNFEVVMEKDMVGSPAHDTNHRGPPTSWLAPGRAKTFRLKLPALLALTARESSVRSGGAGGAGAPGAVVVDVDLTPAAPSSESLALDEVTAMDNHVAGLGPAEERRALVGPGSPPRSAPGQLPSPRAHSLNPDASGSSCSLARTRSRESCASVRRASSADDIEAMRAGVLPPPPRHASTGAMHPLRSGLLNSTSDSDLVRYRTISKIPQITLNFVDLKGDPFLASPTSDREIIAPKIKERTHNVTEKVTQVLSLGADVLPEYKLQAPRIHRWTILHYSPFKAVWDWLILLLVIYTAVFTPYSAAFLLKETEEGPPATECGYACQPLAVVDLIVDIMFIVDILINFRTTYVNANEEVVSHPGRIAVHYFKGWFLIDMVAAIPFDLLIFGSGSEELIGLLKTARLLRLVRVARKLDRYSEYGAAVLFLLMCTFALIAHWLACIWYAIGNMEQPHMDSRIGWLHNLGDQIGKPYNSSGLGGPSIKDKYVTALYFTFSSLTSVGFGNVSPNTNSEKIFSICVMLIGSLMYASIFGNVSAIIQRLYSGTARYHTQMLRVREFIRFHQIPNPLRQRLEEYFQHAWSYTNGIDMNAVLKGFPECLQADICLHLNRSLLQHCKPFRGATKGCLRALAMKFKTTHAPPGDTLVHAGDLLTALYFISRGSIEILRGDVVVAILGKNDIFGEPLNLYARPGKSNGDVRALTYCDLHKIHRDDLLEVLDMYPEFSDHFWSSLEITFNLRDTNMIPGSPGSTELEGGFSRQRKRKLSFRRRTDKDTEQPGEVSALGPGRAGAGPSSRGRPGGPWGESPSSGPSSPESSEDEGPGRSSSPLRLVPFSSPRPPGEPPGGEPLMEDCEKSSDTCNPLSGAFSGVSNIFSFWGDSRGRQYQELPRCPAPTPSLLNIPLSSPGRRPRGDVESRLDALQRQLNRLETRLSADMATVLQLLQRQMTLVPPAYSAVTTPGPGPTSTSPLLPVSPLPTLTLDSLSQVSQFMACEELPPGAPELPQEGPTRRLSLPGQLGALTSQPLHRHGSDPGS
Sequence of Cytochrome P450 1A2 (Homo sapiens) (P05177 whole entry, looked up): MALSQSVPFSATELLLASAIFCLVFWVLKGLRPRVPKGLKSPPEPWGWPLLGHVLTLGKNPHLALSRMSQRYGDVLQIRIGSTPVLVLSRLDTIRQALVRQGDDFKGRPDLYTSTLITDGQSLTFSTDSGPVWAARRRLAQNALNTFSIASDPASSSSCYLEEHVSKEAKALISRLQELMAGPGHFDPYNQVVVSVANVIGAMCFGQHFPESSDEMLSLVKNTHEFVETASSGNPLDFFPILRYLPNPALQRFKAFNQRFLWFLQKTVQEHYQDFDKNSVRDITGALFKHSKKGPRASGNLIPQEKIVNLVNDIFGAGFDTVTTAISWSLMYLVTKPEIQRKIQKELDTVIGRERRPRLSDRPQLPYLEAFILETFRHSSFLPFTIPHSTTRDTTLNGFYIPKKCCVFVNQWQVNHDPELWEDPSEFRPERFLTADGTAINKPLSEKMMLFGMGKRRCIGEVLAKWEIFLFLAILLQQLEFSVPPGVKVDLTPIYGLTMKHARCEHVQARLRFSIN

Take `CN(C)c1ccc(C(=C2C=CC(=[N+](C)C)C=C2)c2ccccc2)cc1`: the Potency in assay [1] was 15.9 µM (active) and 13.8 µM (active); in assay [2] it was 4.25 µM (active) [middle of 4 runs].
Regarding `CC(COc1ccccc1)N(CCCl)Cc1ccccc1` (stereo unspecified), the Potency entry in assay [1] and in assay [3] was “inactive” in each case. Also, the Potency in assay [2] was 19.7 µM (active) and 24.5 µM (active).
For the compound `CC(C(O)c1ccc(O)cc1)N1CCC(Cc2ccccc2)CC1` (stereo unspecified), the Potency result in assay [1] and in assay [3] was “inactive” each time. Also, in assay [2], the Potency was 6.01 µM (active).
On to `COC(=O)c1cccc(C(=O)OC)c1`, for which, in assay [1], the Potency is 12.4 µM (active) and 11.2 µM (active). Moreover, the Potency entry in assay [2] and in assay [3] was “inactive” each time.
As for `CC(=O)O[C@]1(C(C)=O)CC[C@H]2[C@@H]3C[C@H](C)C4=CC(=O)CC[C@]4(C)[C@H]3CC[C@@]21C`, the Potency entry in assay [1] and in assay [2] was “inactive” each time.
On to `O=C(Oc1ccccc1)c1ccccc1O`, for which the Potency in assay [1] was 35.7 µM (active) and 35.6 µM (active) and 28.8 µM (active). In addition, the Potency result in assay [2] and in assay [3] was “inactive” throughout.
Take `CC1COc2c(N3CCN(C)CC3)c(F)cc3c(=O)c(C(=O)O)cn1c23` (stereo unspecified): the Potency entry in assay [1] and in assay [2] was “inactive” throughout.
On to `c1ccc2c(c1)-c1cccc3c1c-2cc1ccccc13`, for which, in assay [1], the Potency is 694 nM (active) and 1 µM (active). Moreover, the Potency result in assay [2] and in assay [3] was “inactive” in each case.
Consider `CC[C@H]1CN2CCc3cc(OC)c(OC)cc3[C@@H]2C[C@@H]1C[C@H]1NCCc2cc(OC)c(OC)cc21`, for which the Potency result in assay [1] was “inactive”.
For `CC1=CC(=O)c2ccccc2C1=O`, the Potency was 1.78 µM (active) and 2.75 µM (active) in assay [1]; 3.89 µM (active) and 7.56 µM (active) in assay [2].
For `COC(=O)[C@H]1[C@H]2C[C@@H]3c4[nH]c5cc(OC)ccc5c4CCN3C[C@H]2C[C@@H](OC(=O)c2cc(OC)c(OC)c(OC)c2)[C@@H]1OC`, the Potency in assay [1] is 32.6 µM (active) and inactive; in assay [2] it was 3.46 µM (active) and 6.34 µM (active) and 10.7 µM (active).
